Values joined by “and” are separate entries in the source; they are usually repeats but may differ in a detail not shown here. Equal values may be shown once.
Legend:
[1] = tested on: Botulinum neurotoxin type F light chain protease (Clostridium botulinum); assay: Clostridium botulinum type F light chain protease inhibitors, microsphere substrate cleavage, validation (AID 588459); details: multiplex microsphere protease substrate cleavage assay, flow cytometry; at 10 µM; hits give high values
[2] = biological target: Botulinum neurotoxin type A (Clostridium botulinum) (UniProt P0DPI0); assay: BoNT/A light chain protease inhibitors, biochemical, multiplex microsphere flow cytometry, validation set (AID 588460); details: at 10 µM, hits give high values
[3] = biological target: Lethal factor (Bacillus anthracis) (UniProt P15917); assay: Bacillus anthracis lethal factor inhibition, microsphere flow cytometry protease assay, validation at 10 µM (AID 588461); details: multiplex microsphere protease cleavage assay, hits give high values

Measured: inhibition

Oc1[nH]c2ccccc2c1N=Nc1ccccc1
inactive: [1] -2.7% | [2] -0.4% | [3] 1.4%

CCNCCC(CCC(C)C)c1ccc2c(c1)OCO2 (centres undefined)
inactive: [1] -3.1% | [2] -1.3% | [3] -0.1%

C[C@H](NC(=O)Nc1ccccc1F)C(=O)O
inactive: [1] -3.8% | [2] -0.3% | [3] -3.2%

C[C@@H]1C[C@H]2[C@@H]3CCC4=CC(=O)C=C[C@]4(C)[C@@]3(F)[C@@H](O)C[C@]2(C)[C@H]1C(=O)CO
inactive: [1] 0.3% | [2] -1.7% | [3] 7.4%

c1cnc(N2CCN(Cc3ccc4c(c3)OCO4)CC2)nc1
inactive: [1] -2.3% | [2] -1.4% | [3] -5.5%

CC(C)COCC1CC2(CC(C)(c3csc(N)n3)OC2=O)C(=O)O1 (centres undefined)
inactive: [1] -3.2% | [2] -1.9% | [3] 9.1%

CCOC(=O)c1cc2c(nc1N)CC(C)(CC)OC2 (centres undefined)
inactive: [1] 3.5% | [2] 1% | [3] -2.4%

CC(C)CN1CC(C(=O)O)CC1=O (centres undefined)
inactive: [1] 3.8% | [2] -1.3% | [3] 1.5%

CCN(CC)CCNc1ccc(CO)c2sc3ccccc3c(=O)c12
inactive: [1] 0.5% | [2] -0.5% | [3] -7%

CCOc1ccc2ccccc2c1C(=O)N[C@@H]1C(=O)N2[C@@H]1SC(C)(C)[C@@H]2C(=O)O
inactive: [1] 5.4% | [2] 1.2% | [3] 0.3%

CN1CCN(CCCN2c3ccccc3Sc3ccc(C(F)(F)F)cc32)CC1
inactive: [1] 0.3% | [2] -0.5% | [3] -3.1%

O=c1cnn([C@@H]2O[C@H](CO)[C@@H](O)[C@H]2O)c(=O)[nH]1
inactive: [1] -0.1% | [2] 1.8% | [3] 5.4%

CCOc1ccc2nc(S(N)(=O)=O)sc2c1
inactive: [1] 2% | [2] 0% | [3] 8.4%

CCN(CC)CC(=O)Nc1c(C)cccc1C
inactive: [1] 2.8% and -0.5% | [2] 0.5% and -2.3% | [3] -6.6% and -3.8%

COc1ccc(C2OC(=O)Cc3cc(OC)c(OC)cc32)cc1 (centres undefined)
inactive: [1] 3.2% | [2] 0.8% | [3] 2.9%

Cc1ccccc1C(=O)NCC(=O)O
inactive: [1] 1.1% | [2] 2.7% | [3] 2.8%

COc1cc2c(cc1OC)C(=S)NC(C)(C)C2
inactive: [1] 2.8% | [2] -0.8% | [3] 2.9%

O=C(O)C1[C@H]2C(=O)N(C3CCCC3)C[C@]23C=C[C@H]1O3 (some centres undefined)
inactive: [1] 6.7% | [2] 1.3% | [3] 5.6%

COCCN(CCOC)Cc1c(C)[nH]c2c(C)c(C)ccc2c1=O
inactive: [1] 3.4% | [2] -0.6% | [3] -0.3%

CCOC(=O)C1C(=O)OC(C)(C)C1C(C)C(=O)c1ccc(C)cc1 (centres undefined)
inactive: [1] 4.4% | [2] 0.5% | [3] 4.6%

COc1ccc(C(=O)NCC2OCCc3ccccc32)cc1 (centres undefined)
inactive: [1] -0.4% | [2] -0.3% | [3] -8.6%

COc1ccc2[nH]c(C)c(CN3CCC(C)CC3)c(=O)c2c1
inactive: [1] -0.8% | [2] 0.1% | [3] -5.9%

CC(=O)C1=C(O)C(=O)N(Cc2cccnc2)C1c1ccc(C(C)C)cc1 (centres undefined)
inactive: [1] 3.2% | [2] 4.3% | [3] 7%

O=C(CN1CCN(Cc2ccccc2)CC1)N1CCCc2c1c(=O)oc1ccc(O)cc21
inactive: [1] 2% | [2] -1.5% | [3] -8.3%

COc1cc2c(cc1O)CC[C@@H]1[C@@H]2CC[C@]2(C)[C@@H](O)CC[C@@H]12
inactive: [1] -2.1% | [2] -2.2% | [3] -2.9%

Clc1ccc(CCNc2ncnc3nc[nH]c23)cc1
inactive: [1] 4.5% | [2] 0.1% | [3] -3.1%

COc1ccc(C=NCC2COc3ccccc3O2)cc1OC (centres undefined)
inactive: [1] -0.8% | [2] -3.3% | [3] -3.2%

Cc1ccc2c(c1)c1c(n2C)C(=O)CCC1
inactive: [1] -1.5% | [2] -1% | [3] 3.3%

CCOC(=O)[C@H](CCc1ccccc1)N[C@@H](C)C(=O)N1CCC[C@H]1C(=O)O
inactive: [1] 3.5% | [2] 0.2% | [3] 3.9%

O=C(Cc1ccccc1)NCC(=O)OCC(=O)c1ccccc1Cl
inactive: [1] 1% | [2] -2.5% | [3] -9.6%

COC(=O)c1ccccc1OCCOCCOc1cccc2ccc(C)nc12
inactive: [1] 0.3% | [2] 3.8% | [3] -4%

CC1=CC(C)(C)N2C(=O)C3(NCCc4c3[nH]c3ccccc43)c3cc(C)cc1c32 (centres undefined)
inactive: [1] -0.9% | [2] -2.5% | [3] 0.2%

CO/N=C(\C(=O)N[C@@H]1C(=O)N2C(C(=O)O)=C(COC(C)=O)CS[C@H]12)c1csc(N)n1 (stereo in doubt)
inactive: [1] 2.7% | [2] -1.1% | [3] -5.4%

OC(C#CCN1CCCC1)(c1ccccc1)c1cccnc1 (centres undefined)
inactive: [1] -1% | [2] -1% | [3] -1.1%

CC1CCc2cc(F)cc3c(=O)c(C(=O)O)cn1c23 (centres undefined)
inactive: [1] 3.2% | [2] 1.8% | [3] 3.5%

CCOCc1cc(C)[nH]c(=O)c1C#N
inactive: [1] -0.2% | [2] 2.8% | [3] 2%

Nc1nc2c(nc(SCc3ccccc3Br)n2C2OC(CO)C(O)C2O)c(=O)[nH]1 (centres undefined)
inactive: [1] -2.6% | [2] -1.9% | [3] -1.1%

COC(=O)c1[nH]c(=O)c2ccccc2c1O
inactive: [1] 0.4% | [2] 0.2% | [3] -1.7%

C[C@]12CC[C@@H]3c4cc(O)c(O)cc4CC[C@H]3[C@@H]1CC[C@@H]2O
inactive: [1] -1% | [2] 1% | [3] -0.8%

O=C1CCCC(=O)C1=Cc1c[nH]c2ccccc12
inactive: [1] 3% | [2] 0.4% | [3] -6.4%

CC[N+]1(CC)CC2=Cc3ccccc3CC2C1 (centres undefined)
inactive: [1] -1.1% | [2] 0% | [3] 3%

COc1ccc(CNC(=O)C2CCCN2C)cc1OC (centres undefined)
inactive: [1] 0.4% | [2] -2.5% | [3] 6.2%

CN(C)[C@@H]1C(=O)C(C(N)=O)=C(O)[C@@]2(O)C(=O)C3=C(O)c4c(O)ccc(Cl)c4[C@@H](O)[C@H]3C[C@@H]12
inactive: [1] -5.8% | [2] -0.3% | [3] -4.5%

CN(C)CCOC(=O)C(c1ccccc1)C1(O)CCCC1 (centres undefined)
inactive: [1] 2.3% | [2] -0.3% | [3] -6%

O=C(CSCc1ccccc1)NCCCN1CCOCC1
inactive: [1] -2.9% | [2] -0.9% | [3] -8.8%

COc1ccc(C2C3C(C)=NN=C3CC(C)(O)C2C(C)=O)cc1 (centres undefined)
inactive: [1] -2% | [2] -0.6% | [3] 4%

COc1ccc(CN(C)CCc2ccccn2)cc1OC
inactive: [1] -2.7% | [2] 0.2% | [3] -7.1%

O=C1CC(c2ccc(O)cc2)Oc2cc(O)cc(O)c21 (centres undefined)
inactive: [1] -2.6% | [2] -1.8% | [3] -0.4%

C#C[C@]1(O)CC[C@H]2[C@@H]3CCC4=C(CCC(=O)C4)[C@H]3CC[C@@]21C
inactive: [1] 0.3% | [2] 0.1% | [3] 0.8%

CC(=O)c1cccc(NC(=O)N[C@@H](CC(C)C)C(=O)O)c1
inactive: [1] -0.3% | [2] -1.7% | [3] -2.8%

C[N+]1(C2CCC3CCCC2C3O)CCCCC1 (centres undefined)
inactive: [1] 1.7% | [2] 2.4% | [3] -3.7%

O=C(COc1cc(O)c2c(=O)c3ccccc3oc2c1)OCc1ccccc1
inactive: [1] 1.4% | [2] 0.2% | [3] 1.6%

COc1cccc(N2C(=O)CC(c3c[nH]c4ccccc34)C2=O)c1 (centres undefined)
inactive: [1] 1.4% | [2] 2.4% | [3] -2%

COc1cc(-c2nnc(-c3cccs3)o2)cc(OC)c1OC
inactive: [1] 1.3% | [2] 1.7% | [3] 4.3%

O=C1C(Cc2ccccc2)NC(=S)N1c1ccccc1 (centres undefined)
inactive: [1] 3.8% | [2] 0.9% | [3] -7.8%

CC(=O)NCCCC(=O)NC(CCC(=O)OCc1ccccc1)C(=O)OCc1ccccc1 (centres undefined)
inactive: [1] -1% | [2] -1.4% | [3] -8.6%

O=C(CCCCC(=O)NC1CCCC1)NC1CCCC1
inactive: [1] 1.5% | [2] 0.2% | [3] -3.4%

COC(=O)c1[nH]c2ccc(C)cc2c1NC(=O)CN1CCc2cc(OC)c(OC)cc2C1
inactive: [1] -1.9% | [2] -1.7% | [3] 2.1%

O=C(NC1CCCCC1)c1cc2nc(-c3ccco3)cc(C(F)(F)F)n2n1
inactive: [1] 2.6% | [2] 1.2% | [3] 0.5%

CCOc1ccc(C(=O)NCC2(c3ccccc3)CCOCC2)cc1
inactive: [1] -5.3% | [2] -0.2% | [3] -6.4%

CNC(=O)Oc1ccc2c(c1)[C@]1(C)CCN(C)[C@@H]1N2C
inactive: [1] -0.4% | [2] 1.1% | [3] 0.5%

C[C@]12CCC(=O)C=C1[C@H](O)C[C@@H]1[C@@H]2[C@@H](O)C[C@@]2(C)[C@H]1CC[C@]2(O)C(=O)CO
inactive: [1] -0.1% | [2] -0.3% | [3] 4.2%

CCCC(CCC)C(=O)OC1C[C@H]2CC[C@@H](C1)[N+]2(C)C (some centres undefined)
inactive: [1] -1.1% | [2] 1% | [3] 2.3%

From PubChem BioAssay
